Records with an inconclusive call do not appear. Calls of active or inactive are those of the source. Calls follow the shape of the dose curve; as a rule, active = well fitted curve in the direction sought with a large enough effect in the repeat runs; inconclusive = weak or mixed curves; inactive = no such curve, though single readings can be large; an effect the other way counts as inactive or inconclusive.
What was measured:
[1] = qHTS RealTime-Glo MT Cell Viability Assay in HepG2 cells - 40 hour (AID 1224870); also: nearly all actives have a fitted effect of over 50% in size
Summary of the method: (§1)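 HepG2 cells (600/well) mixed with RealTime-Glo MT reagent, settled 5 h at 37 C/5% CO2 before compound addition. Nonlytic NanoLuc luminescence from viable-cell prosubstrate reduction read repeatedly during 40 h treatment at 37 C.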

[2] = A CellTox Green Cytotoxicity Assay to monitor cytotoxicity in HEK293 cells - 40 hour (AID 1224871); also: nearly all actives have a fitted effect of over 45% in size
Summary of the method: (§2)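 Seeding of HEK293 cells together with cytotoxicity dye preceded a 5 h incubation at 37 C/5% CO2. Test compounds in DMSO were then added and fluorescence monitored across 40 h.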

[3] = qHTS RealTime-Glo MT Cell Viability Assay in HEK293 cells - 16 hour (AID 1224872); also: nearly all actives have a fitted effect of over 50% in size; also: potency is read from the fitted curve at half-maximal effect; as to activity change, negative = cytotoxicity: top concentration of the series differs between compounds
Summary of the method: (§3)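 Quantitative high-throughput screen of the Tox21 10K library in HEK293: cells and RealTime-Glo reagents plated together, compound added at 5 h, luminescence monitored through 40 h at 37 C.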

[4] = qHTS RealTime-Glo MT Cell Viability Assay in HepG2 cells - 8 hour (AID 1224873); also: nearly all actives have a fitted effect of over 55% in size
Summary of the method: as §1

[5] = qHTS RealTime-Glo MT Cell Viability Assay in HEK293 cells - 40 hour (AID 1224874); settings: RealTime-Glo luminescence; max response: active compounds read low; also: nearly all actives have a fitted effect of over 50% in size; also: potency is read from the fitted curve at half-maximal effect
Summary of the method: (§4)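 Tox21 screen in HEK293 using RealTime-Glo MT chemistry, with cells and reagent co-dispensed. Luminescence proportional to viable cell number was captured at intervals during 40 h compound exposure at 37 C.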

[6] = A CellTox Green Cytotoxicity Assay to monitor cytotoxicity in HEK293 cells - 24 hour (AID 1224875); also: series mostly up to about 77 µM; nearly all actives have a fitted effect of over 45% in size
Summary of the method: as §2

[7] = A CellTox Green Cytotoxicity Assay to monitor cytotoxicity in HepG2 cells - 16 hour (AID 1224876); also: nearly all actives have a fitted effect of over 45% in size
Summary of the method: (§5)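 Nonlytic assay: viable cells exclude the dye, so fluorescence scales with cell death. HepG2 at 600 cells/well, compounds added after 5 h, signal read across 40 h.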

[8] = qHTS RealTime-Glo MT Cell Viability Assay in HepG2 cells - 32 hour (AID 1224877); also: nearly all actives have a fitted effect of over 55% in size
Summary of the method: (§6)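 Compound treatment began 5 h after plating HepG2 cells (600/well) with NanoLuc luciferase and prosubstrate. Plates stayed at 37 C for 40 h; luminescence was captured at six time points, 0 h through 40 h.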

[9] = A CellTox Green Cytotoxicity Assay to monitor cytotoxicity in HepG2 cells - 24 hour (AID 1224878); also: nearly all actives have a fitted effect of over 45% in size
Summary of the method: as §5

[10] = A CellTox Green Cytotoxicity Assay to monitor cytotoxicity in HepG2 cells - 40 hour (AID 1224879); also: nearly all actives have a fitted effect of over 40% in size
Summary of the method: as §5

[11] = qHTS RealTime-Glo MT Cell Viability Assay in HEK293 cells - 0 hour (AID 1224880)
Summary of the method: as §4

[12] = A CellTox Green Cytotoxicity Assay to monitor cytotoxicity in HEK293 cells - 32 hour (AID 1224881); also: nearly all actives have a fitted effect of over 40% in size
Summary of the method: as §2

[13] = A CellTox Green Cytotoxicity Assay to monitor cytotoxicity in HepG2 cells - 0 hour (AID 1224882); also: nearly all actives have a fitted effect of over 35% in size
Summary of the method: as §5

[14] = A CellTox Green Cytotoxicity Assay to monitor cytotoxicity in HepG2 cells - 32 hour (AID 1224883); also: nearly all actives have a fitted effect of over 50% in size
Summary of the method: as §5

[15] = A CellTox Green Cytotoxicity Assay to monitor cytotoxicity in HEK293 cells - 8 hour (AID 1224884); also: nearly all actives have a fitted effect of over 35% in size
Summary of the method: as §2

[16] = qHTS RealTime-Glo MT Cell Viability Assay in HepG2 cells - 16 hour (AID 1224885); also: nearly all actives have a fitted effect of over 50% in size
Summary of the method: as §6

[17] = qHTS RealTime-Glo MT Cell Viability Assay in HEK293 cells - 24 hour (AID 1224886); also: nearly all actives have a fitted effect of over 50% in size; also: potency is read from the fitted curve at half-maximal effect; as to activity change, negative = cytotoxicity: top concentration of the series differs between compounds
Summary of the method: as §3

[18] = qHTS RealTime-Glo MT Cell Viability Assay in HEK293 cells - 8 hour (AID 1224887); also: nearly all actives have a fitted effect of over 50% in size; also: potency is read from the fitted curve at half-maximal effect; as to activity change, negative = cytotoxicity: top concentration of the series differs between compounds
Summary of the method: as §4

[19] = A CellTox Green Cytotoxicity Assay to monitor cytotoxicity in HEK293 cells - 16 hour (AID 1224888); also: nearly all actives have a fitted effect of over 35% in size
Summary of the method: as §2

[20] = qHTS RealTime-Glo MT Cell Viability Assay in HepG2 cells - 0 hour (AID 1224889); also: nearly all actives have a fitted effect of over 50% in size
Summary of the method: as §6
% is scaled to controls: 0 for no effect and ±100 for the full control effect.

CCOc1cc([N+](=O)[O-])c(OCC)cc1N1CCOCC1
inactive: outcome [1] | Potency [2] | outcome [4] | outcome [6] | outcome [7] | outcome [8] | outcome [9] | Potency [10] | Potency [11] | Potency [12] | outcome [13] | Potency [14] | Potency [15] | outcome [16] | outcome [19] | Potency [20]
active: Potency [3] 19.5 µM | Potency [5] 15.5 µM | Potency [17] 15.5 µM | Potency [18] 15.5 µM

CC(=O)CCCCn1c(=O)c2c(ncn2C)n(C)c1=O
inactive: outcome [1] | Potency [2] | Potency [3] | outcome [4] | max response [5] -0.881% | outcome [6] | outcome [7] | outcome [8] | outcome [9] | Potency [10] | Potency [11] | Potency [12] | outcome [13] | Potency [14] | Potency [15] | outcome [16] | Potency [17] | Potency [18] | outcome [19] | Potency [20]

CC(C)OC(=O)CCCCC(=O)OC(C)C
inactive: outcome [1] | Potency [2] | Potency [3] | outcome [4] | max response [5] 13.3% | outcome [6] | outcome [7] | outcome [8] | outcome [9] | Potency [10] | Potency [11] | Potency [12] | outcome [13] | Potency [14] | Potency [15] | outcome [16] | Potency [17] | Potency [18] | outcome [19] | Potency [20]

COc1nccnc1NS(=O)(=O)c1ccc(N)cc1
inactive: outcome [1] | Potency [2] | Potency [3] | outcome [4] | max response [5] 2.98% | outcome [6] | outcome [7] | outcome [8] | outcome [9] | Potency [10] | Potency [11] | Potency [12] | outcome [13] | Potency [14] | Potency [15] | outcome [16] | Potency [17] | Potency [18] | outcome [19] | Potency [20]

O=S(=O)(O)c1cc(O)c2ccc(Nc3ccccc3)cc2c1
inactive: outcome [1] | Potency [2] | Potency [3] | outcome [4] | max response [5] 11.9% | outcome [6] | outcome [7] | outcome [8] | outcome [9] | Potency [10] | Potency [11] | Potency [12] | outcome [13] | Potency [14] | Potency [15] | outcome [16] | Potency [17] | Potency [18] | outcome [19]

CCC(C)(CCC(C)C)C(=O)O (centres undefined)
inactive: outcome [1] | Potency [2] | Potency [3] | outcome [4] | max response [5] 2.99% | outcome [6] | outcome [7] | outcome [8] | outcome [9] | Potency [10] | Potency [11] | Potency [12] | outcome [13] | Potency [14] | Potency [15] | outcome [16] | Potency [17] | Potency [18] | outcome [19] | Potency [20]

O=C(c1ccc(O)cc1)c1ccc(O)c(O)c1O
inactive: outcome [1] | Potency [2] | Potency [3] | outcome [4] | max response [5] -10.5% | outcome [6] | outcome [7] | outcome [8] | outcome [9] | Potency [10] | Potency [11] | Potency [12] | outcome [13] | Potency [14] | Potency [15] | outcome [16] | Potency [17] | Potency [18] | outcome [19] | Potency [20]

O=C(NCCN1CCOCC1)c1ccc(Cl)cc1
inactive: outcome [1] | Potency [2] | Potency [3] | outcome [4] | max response [5] 5.6% | outcome [6] | outcome [7] | outcome [8] | outcome [9] | Potency [10] | Potency [11] | Potency [12] | outcome [13] | Potency [14] | Potency [15] | outcome [16] | Potency [17] | Potency [18] | outcome [19] | Potency [20]

N[C@@H](COP(=O)(O)O)C(=O)O
inactive: activity change, negative = cytotoxic [1] 1.81% [at 15.8 µM] | cytotoxicity increase [2] -6.71% [at 15.8 µM] | activity change, negative = cytotoxicity [3] 6.19% [at 15.8 µM] | viability change, negative = cytotoxic [4] 0.974% [at 15.8 µM] | max response [5] 7.08% | activity change [6] -7.17% [at 15.8 µM] | cytotoxicity increase [7] 1.02% [at 15.8 µM] | activity change, negative = cytotoxic [8] 1.44% [at 15.8 µM] | cytotoxicity [9] 0.599% [at 15.8 µM] | cytotoxicity increase [10] -0.277% [at 15.8 µM] | activity change, negative = cytotoxicity [11] 12.6% [at 15.8 µM] | cytotoxicity increase [12] -6.18% [at 15.8 µM] | cytotoxicity [13] 0.162% [at 15.8 µM] | cytotoxicity increase [14] -0.733% [at 15.8 µM] | cytotoxicity increase [15] -2.54% [at 15.8 µM] | activity change, negative = cytotoxic [16] 1.13% [at 15.8 µM] | activity change, negative = cytotoxicity [17] 1.75% [at 15.8 µM] | activity change, negative = cytotoxicity [18] 10.1% [at 15.8 µM] | activity change [19] -5.61% [at 15.8 µM] | activity change, negative = cytotoxicity [20] -1.1% [at 15.8 µM]

C[Si](C)=O
inactive: activity change, negative = cytotoxic [1] -3.86% [at 6.97 µM] | cytotoxicity increase [2] 12.6% [at 6.97 µM] | activity change, negative = cytotoxicity [3] 2.27% [at 6.97 µM] | viability change, negative = cytotoxic [4] 1.52% [at 6.97 µM] | max response [5] 0.522% | activity change [6] 9.97% [at 6.97 µM] | cytotoxicity increase [7] -6.23% [at 6.97 µM] | activity change, negative = cytotoxic [8] 0.305% [at 6.97 µM] | cytotoxicity [9] -4.98% [at 6.97 µM] | cytotoxicity increase [10] -11.7% [at 6.97 µM] | activity change, negative = cytotoxicity [11] -1.57% [at 6.97 µM] | cytotoxicity increase [12] 10.3% [at 6.97 µM] | cytotoxicity [13] -2.11% [at 6.97 µM] | cytotoxicity increase [14] -6.59% [at 6.97 µM] | cytotoxicity increase [15] 1.88% [at 6.97 µM] | activity change, negative = cytotoxic [16] 0.315% [at 6.97 µM] | activity change, negative = cytotoxicity [17] 0.58% [at 6.97 µM] | activity change, negative = cytotoxicity [18] -1.9% [at 6.97 µM] | activity change [19] 1.45% [at 6.97 µM] | activity change, negative = cytotoxicity [20] 8.65% [at 6.97 µM]

O=C(NCC(O)CO)c1c(I)c(C(=O)NCC(O)CO)c(I)c(N(CCO)C(=O)CO)c1I (centres undefined)
inactive: outcome [1] | Potency [2] | Potency [3] | outcome [4] | max response [5] 8.98% | outcome [6] | outcome [7] | outcome [8] | outcome [9] | Potency [10] | Potency [11] | Potency [12] | outcome [13] | Potency [14] | Potency [15] | outcome [16] | Potency [17] | Potency [18] | outcome [19] | Potency [20]

O=P(O)(O)OP(=O)(O)O
inactive: outcome [1] | Potency [2] | Potency [3] | outcome [4] | max response [5] 2.82% | outcome [6] | outcome [7] | outcome [8] | outcome [9] | Potency [10] | Potency [11] | Potency [12] | outcome [13] | Potency [14] | Potency [15] | outcome [16] | Potency [17] | Potency [18] | outcome [19] | Potency [20]

Reference: PubChem BioAssay (Tox21)
